Source: PubChem BioAssay (National Center for Advancing Translational Sciences (NCATS))
Tau fibril FP – inhibitors of human tau fibril formation; K18 P301L tau heparin fibrillization, Alexa594 FP, 6 h; Potency, µM (top dose mostly 57.7 µM), for inactives: at the highest dose activity, negative = inhibition, most hits filed as inhibitors; 0.39% of 280,000 active; also: nearly all actives have a fitted effect of over 55% in size
Target sequence (P10636 561-689 P618L limits assumed): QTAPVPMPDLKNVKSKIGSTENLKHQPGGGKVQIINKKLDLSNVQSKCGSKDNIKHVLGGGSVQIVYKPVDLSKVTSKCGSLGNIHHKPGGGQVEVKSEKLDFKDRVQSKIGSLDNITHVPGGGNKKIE
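Human tau K18 […] P301L fragment, 15 uM unlabeled plus 0.24 uM Alexa 594-labeled tau (final), with compound and 20 uM heparin in 100 mM sodium acetate pH 7; 6 hr at 37 C, then Alexa 594 FP read.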
TR SRC2 fluor cs – Texas Red fluorescence interference in TRb-SRC2 counter-screen. TRb/SRC2 Texas Red total fluorescence interference. Potency, µM (series often up to 106 µM), without a hit: top-dose fluorescence change, negative = quenching. 0.29% of 280,000 active; active = well fitted curve in either direction with a large enough effect; inconclusive = small, poorly fitted or top-dose-only effect
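Human TRb ligand-binding domain at 0.6 uM with 20 nM Texas Red SRC2 peptide in Tris buffer containing 1 uM T3 and 5% DMSO, incubated with compound 5 h at ambient temperature. Total fluorescence (555/632 nm) calculated as parallel + 2 × perpendicular.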
RGS12 GoLoco inh – inhibitors of human Gai1-RGS12 GoLoco interaction (red fluorophore) | P63096 | Gai1:RGS12 GoLoco peptide FP, rhodamine, 10 min | Potency, µM (highest dose often 61.6 µM), for the others: top-dose activity, negative = inhibition, actives largely listed as inhibitors | 0.44% of 230,000 active; active = well fitted inhibition curve with a large enough effect, not every such curve was filed as active; inactive = no such curve, though single readings can be large or run the other way; also: nearly all actives have a fitted effect of over 30% in size
Tau fluor counter – counter-screen for tau fibril formation inhibitors | tau K18 P301L Alexa594 fluorescence, heparin fibrillization | Potency, µM (series often up to 57.7 µM), inactives show at the top dose activity change, negative = decrease | 0.93% of 280,000 active; also: nearly all actives have a fitted effect of over 55% in size
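Human tau K18 P301L (15 uM unlabeled, 0.24 uM Alexa 594-labeled) in 100 mM sodium acetate pH 7 with 20 uM heparin, 6 hr at 37 C. ThT 30 uM added, 1 hr ambient; Alexa 594 FP and total fluorescence read at 555/632 nm.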
TRb SRC2 PPI – inhibitors of human thyroid hormone receptor beta-SRC2 interaction | P10828 | TRbeta-SRC2 peptide binding, fluorescence polarization; receptor liganded with 1 µM T3 | Potency, µM (series often up to 106 µM), without a hit: at the top dose activity change, negative = inhibition, most hits filed as inhibitors | 0.065% of 280,000 active;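 also: plate controls were bound peptide for no effect and peptide without receptor for full effect; nearly all actives have a fitted effect of over 50% in size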
Target sequence (P10828 whole entry, looked up): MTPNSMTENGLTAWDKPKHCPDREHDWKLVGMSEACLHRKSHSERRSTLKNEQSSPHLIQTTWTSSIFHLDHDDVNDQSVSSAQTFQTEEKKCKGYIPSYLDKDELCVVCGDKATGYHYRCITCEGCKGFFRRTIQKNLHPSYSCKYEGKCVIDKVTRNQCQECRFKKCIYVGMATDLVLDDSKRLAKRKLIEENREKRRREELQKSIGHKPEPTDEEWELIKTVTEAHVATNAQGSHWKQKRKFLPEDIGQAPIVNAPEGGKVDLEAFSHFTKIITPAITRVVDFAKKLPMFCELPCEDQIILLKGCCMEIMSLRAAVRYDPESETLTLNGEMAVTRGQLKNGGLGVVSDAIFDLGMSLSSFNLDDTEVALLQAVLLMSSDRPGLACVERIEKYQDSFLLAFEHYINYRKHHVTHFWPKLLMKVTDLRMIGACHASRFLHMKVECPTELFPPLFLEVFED
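Fluorescence polarization of 20 nM Texas Red SRC2 peptide (20-aa NR interaction domain) bound to 0.6 uM human TRb ligand-binding domain, with 1 uM T3, after 5 hr at ambient temperature; inhibition seen as decreased polarization.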
Tau ThT inhib – tau fibrillization inhibition (ThT binding). recombinant tau K18 P301L (four-repeat tau fragment), heparin-induced fibrillization, ThT fluorescence. 2.1% of 270,000 active. Potency, µM (titrated, usually from 57.4 µM), without a hit: at the top dose activity, negative = inhibition, hits mostly inhibitors. AID 1460. P10636; also: nearly all actives have a fitted effect of over 55% in size
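In this qHTS, human K18 P301L tau is incubated with compound and heparin for 6 hr at 37 C, and Thioflavin T fluorescence then reports fibril load.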
* marks the source's active call; other numbers are inactive results; i = inactive; ? = inconclusive; · = no result given; [ ] = dose if it differs, or a comment. Most compounds without a hit are left out; they make up all but 3.2% or so of the library. Unless noted, calls follow the shape of the dose curve; as a rule, active = well fitted curve in the direction sought with a large enough effect; inconclusive = small, poorly fitted or top-dose-only effect, or another doubt; inactive = no such curve, though single readings can be large; an effect the other way counts as inactive or inconclusive. Unless noted, % is scaled to controls: 0 for no effect and ±100 for the full control effect; potency is read from the fitted curve at half-maximal effect.

SMILES	Tau fibril FP	TR SRC2 fluor cs	RGS12 GoLoco inh	Tau fluor counter	TRb SRC2 PPI	Tau ThT inhib
CCOC(=O)C1OC1C(=O)N[C@@H](CC(C)C)C(=O)NCCC(C)C (some centres not stated)	·	-2%	·	·	9%	·
COc1ccc(OC)c(NC(=O)CN2C(=O)c3ccccc3Sc3ccc(C(=O)N4CCCC4)cc32)c1	0%	794µM*[quencher]	·	-7%	-20%	-17%
Cc1nc(NC(=O)/C=C/c2ccccc2)n[nH]1	?	1%	1%	-3%	0%	16µM*
Cc1cc(C(=O)COC(=O)c2ccc(N)c([N+](=O)[O-])c2)c(C)n1Cc1ccc2c(c1)OCO2	?	-4%	-5%	4.5µM*[quencher]	1%	?
COc1ccc(-c2[nH]c3ccccc3c2SCCNC(=O)c2cc(OC)c(OC)c(OC)c2)cc1	13%	-5%	·	7.1µM*[quencher]	9%	?
O=[N+]([O-])/C(C(Cl)=C(Cl)Cl)=C(\Sc1ccccc1)N1CCCCC1	?	-1%	4%	-25%	5%	25µM*
C/C(N)=C(/C#N)C(=O)COC(=O)c1cc(-c2ccc(Br)cc2)nc2ccccc12	4%	22µM*[quencher]	-17%	-8%	-11%[53 µM]	-7%
CCc1ccc2[nH]c(=O)c(C(c3nnnn3CC3CCCO3)N3CCCc4ccccc43)cc2c1 (configuration not stated)	?	-3%	15%	-27%	6%	11µM*
CC(C)Nc1ccc(Nc2ccnc3cc4ccccc4cc23)cc1	-3%	-2%	9%	18µM*[quencher]	3%	5µM*
COc1ccc(Br)cc1CNC(=O)Cn1ncn2nc(-c3cccs3)cc2c1=O	7%	-2%	·	-19%	8%	?
Cc1ccc(Cn2c(CNC(=O)c3ccccc3Br)nc3cccnc32)cc1	6%	0.01µM*[quencher]	·	-9%	-11%	-3%
CC1=C(C)/C(=N/OC(=O)c2cccc([N+](=O)[O-])c2)C=CC1=O	-8%	-9%	-5%	-18%	2%	?
CC[C@H](C)[C@H](NC(=O)[C@H](CCC(=O)O)NC(=O)CNC(=O)[C@@H](NC(=O)[C@@H]1CCCN1C(=O)[C@@H](NC(=O)[C@@H]1CCCN1C(=O)[C@@H]1CCCN1C(=O)[C@H](CC(N)=O)NC(=O)[C@H](CC(N)=O)NC(=O)[C@@H](NC(=O)[C@H](CCSC)NC(=O)[C@H](Cc1c[nH]c2ccccc12)NC(=O)CNC(=O)[C@@H](NC(=O)[C@H](CCC(N)=O)NC(=O)[C@@H](N)CCC(=O)O)[C@@H](C)CC)[C@@H](C)O)[C@@H](C)CC)C(C)C)C(=O)O	·	-3%	·	·	-1%	·
Cc1ccc(-n2c(=O)c3oc4ccccc4c3n(CC(=O)Nc3ccccc3)c2=O)cc1C	?	-2%	·	-6%	0%	12%
Cc1ccc(-n2ncc3c(N4CCCCCC4)ncnc32)cc1C	6%	-2%	·	4%	-2%	?
Cc1cccc2cccnc12	·	0%	-3%	·	0%	·
CCOc1cccc(CNCCO)c1OCc1ccc(Cl)cc1Cl	0%	-2%	6%	-8%	-14%	-12%
CCOc1ccc2nc(N3CCCCCC3)sc2c1	14%	-2%	4%	-16%	-3%	?
CCCn1c2ccccc2c2cnn(CC(=O)NCCc3ccc(OCC)c(OCC)c3)c(=O)c21	-3%	6%	·	-24%	-7%	-17%
N#Cc1ccc(CN2CC[C@@]3(CCCN(C(=O)c4ccncc4)C3)C2)cc1	·	·	3%	·	·	·
COc1ccc(C2=NN(CC(=O)NCCc3ccc(OC)c(OC)c3)C(=O)CC2)cc1	-4%	0%	·	-2%	-2%	-1%
Cc1cc2c(cc1Cl)C(c1ccc3c(c1)OCO3)CC(=O)O2 (configuration not stated)	-4%[81.3 µM]	0%	1%[88.7 µM]	-14%[81.3 µM]	0%	-9%[81.4 µM]
Nc1scc2c(C(=O)N/N=C/c3ccc(Cl)cc3)nn(-c3ccccc3)c(=O)c12	?	-4%	15%	?	-10%	11µM*
COc1cccc(CN(C)c2nc(-c3cccs3)nc3ccccc23)c1	?	0%	4%	-28%	5%	?
Fc1ccc(C[n+]2csc3ccccc32)cc1	?	-2%	-7%	-21%	3%	?
SMILES	Tau fibril FP	TR SRC2 fluor cs	RGS12 GoLoco inh	Tau fluor counter	TRb SRC2 PPI	Tau ThT inhib
OCc1ccccc1N=c1ssnc1Cl	?	2%	-4%	?	-5%	35µM*
Cc1cccc(NC(=S)NCCSc2ccc(Cl)cc2)c1	?	-1%	17%	10µM*[quencher]	1%	-18%
CC(C)(C)c1ccc(/C=N/Nc2cccc(C(=O)O)c2)cc1	9%	-2%	-7%	-5%	-1%	?
Oc1c(C=C2N=c3ccccc3=N2)sc(=S)n1-c1ccccc1	5%	32µM*[quencher]	7%	1%	-14%[53 µM]	3%
COCCNC(=O)CN(C(=O)CCC(=O)Nc1ccccn1)c1ccc(F)cc1	5%	-1%	11%	0%	-4%	-3%
N#C/C(=C\c1ccc(-c2ccccc2[N+](=O)[O-])o1)C(N)=O	-6%	-1%	2%	-13%	2%	-10%
CCn1c2ccccc2c2cc(/C=N/NC(=O)c3ccc(O)cc3)ccc21	?	0%	-6%	10µM*[quencher]	-3%	?
O=C(COc1ncnc2c1cnn2-c1ccccc1)Nc1ccc(S(=O)(=O)N2CCCCC2)cc1	18µM*	2%	8%	?	1%	5%
C[N+]1(C)CCC(=C2c3ccccc3CC(=O)c3sccc32)CC1	2%	2%	14µM*	3%	8%	11%
Oc1cc2c(cc1O)[C@@H](c1ccccc1)CNCC2	4%	0%	13µM*	-5%	2%	2%
S=C1CCSc2ccc(Cl)cc2N1	5%	-1%	-3%	-11%	7%	-12%
Cc1c(NC(=O)/C(C#N)=C/c2ccc(-c3ccccc3Cl)o2)c(=O)n(-c2ccccc2)n1C	8%	-4%	-5%	-10%	4%	?
COC(=O)C1=C(C)NC(=O)/C1=C\c1cc(C)n(-c2ccccc2)c1C	4%	-4%	8%	?	0%	13µM*
